Bioassay records from PubChem BioAssay.
Only some compounds are listed: those with a hit (about 2.3% of all), similar ones and a draw of the others.
H9c2 TAG inh = inhibitors of triacylglycerol accumulation, primary screen, cell-based, uHTS, fluorescence, H9c2. H9c2 cells, Nile Red lipid (TAG) fluorescence; cells loaded with 200 µM oleic acid. inhibition, % at 12.5 µM. hit rate 0.66% among 230,000. AID 651582, 2012;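 active = pattern-corrected inhibition of lipid staining of at least 50% with the nuclear-stain viability signal not falling by more than 50%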
aSyn 5UTR inh = MLPCN primary screen, SNCA 5' untranslated region | hit rate 0.82% among 300,000 | alpha-synuclein 5'UTR reporter, inhibitor activity | inhibition, % (tested at 7.5 µM); in the data active = inhibition above about 60%; inconclusive = no clear call, values can overlap the other calls;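 note: H4 neuroglioblastoma cells stably carrying SNCA 5'UTR luciferase fusion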
697 NFkB inh = inhibitors of PMA/ionomycin-induced NF-kB reporter, 697 cells, primary screen, B-cell NF-kB inhibitor project, cell-based, luminescence, uHTS | 697 B-cell NF-kB luciferase reporter, 16 h | inhibition, % at 4 µM | hit rate 0.33% among 330,000 | AID 435022, 2010; in the data active = inhibition above about 35%
Jurkat NFkB inh = inhibitors of induced NF-kB luciferase reporter, primary screen, TCR NF-kB activation inhibitor project, cell-based, luminescence, uHTS | Jurkat, PMA/ionomycin-induced NF-kB luciferase reporter | inhibition, % at 4 µM | hit rate 0.53% among 330,000; in the data active = inhibition above about 50%
Gli-Sufu block = Gli-Sufu pathway antagonists, primary screen, luciferase luminescence, Sufu-KO-LIGHT cells, uHTS | Sufu-KO-LIGHT fibroblasts, Gli luciferase reporter luminescence | hit rate 0.74% among 340,000 | AID 588413, 2011 | inhibition, % at 5 µM;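 active = inhibition above about 55%, limit read from the data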
Shn3 inh set2 = reduction of Shn3 3'UTR firefly luciferase signal, primary screen, Schnurri-3 inhibitor project, cell-based, Clone20 osteoblasts, set 2 | AID 588674, 2011 | inhibition, % at 12.5 µM | Clone20 osteoblast Shn3 3'UTR firefly luciferase, 24 h | hit rate 0.52% among 360,000;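 active = mean inhibition of at least 75% with every replicate also reaching 75%; inconclusive = mean inhibition at least 75% but some replicate below; inactive = mean inhibition below 75%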
Jurkat NFkB conf = PMA/ionomycin-induced NF-kB reporter inhibitors, Jurkat retest, confirmation, T-cell NF-kB inhibitor project, cell-based, luminescence, single concentration. hit rate 27% among 2,700. shares compounds with Jurkat NFkB inh. inhibition, % at 4 µM. Jurkat NF-kB luciferase, 16 h. AID 435020, 2010;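 active = inhibition reaching about 45% at 4 µM in either replicate, limit read from the data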
Each line names hits and unclear results; the compound was inactive in the other large screens (follow-up assays come after a bar, where shown); ! = a repeat was not active.

N#C/C(=N\Nc1ccc(F)cc1)C(=N)N1CCCCCC1	none | Jurkat NFkB conf inactive
CC1=C(/C=C/C(C)=C/C=C/C(C)=C/C(=O)Nc2ccc(O)cc2)C(C)(C)CCC1	Jurkat NFkB inh 63, Gli-Sufu block 70! (no result: aSyn 5UTR inh) | Jurkat NFkB conf inactive
CCCCCCCCCCn1ccc(=N)cc1	aSyn 5UTR inh 106, Jurkat NFkB inh 75, Gli-Sufu block 88 | Jurkat NFkB conf 75
O=S(=O)(C/C(=C/CO)S(=O)(=O)c1ccccc1)c1ccccc1	Jurkat NFkB inh 72, Shn3 inh set2 94 (no result: H9c2 TAG inh) | Jurkat NFkB conf 58
COC(=O)CCC(=O)NNC(=O)c1ccc(Cl)cc1Cl	none (no result: H9c2 TAG inh)
CCCCCCN1Cc2ccccc2C1	none
O=C1OC2(CCCCC2)OC(=O)C1=CNc1ccc2c(c1)OCO2	none
CCO[C@H]1OC(C(=O)NCc2nc3ccccc3[nH]2)=C[C@@H](C2CC2)[C@@H]1CCCO	aSyn 5UTR inh 80, Jurkat NFkB inh 61 (no result: H9c2 TAG inh) | Jurkat NFkB conf inactive
Cc1cc(C)c(NN=c2c(=O)c3ccccc3c2=O)c(C)c1	none (no result: H9c2 TAG inh) | Jurkat NFkB conf inactive
Cc1ccc(NC(=O)CCCN2C(=O)/C(=C/C=C/c3ccccc3)SC2=S)cc1	none (no result: H9c2 TAG inh)
CC(=O)Nc1sc2c(c1-c1nc3ccccc3s1)CCN(C(C)C)C2	H9c2 TAG inh 92, Jurkat NFkB inh 84 (no result: aSyn 5UTR inh) | Jurkat NFkB conf inactive
CN(C)CCNC(=O)c1cc2c(s1)-c1ccc(Cl)cc1SC2	aSyn 5UTR inh 100, Jurkat NFkB inh 62 (no result: H9c2 TAG inh) | Jurkat NFkB conf inactive
CC1CCN(c2c(NCc3ccc(C(=O)N4CCc5ccccc54)cc3)c(=O)c2=O)CC1	aSyn 5UTR inh 88, Jurkat NFkB inh 58 | Jurkat NFkB conf inactive
CC1C/C(=C/c2ccncc2)C(=O)/C(=C/c2ccncc2)C1 (stereo not drawn)	Jurkat NFkB inh 96 | Jurkat NFkB conf inactive
O=C(COc1ccccc1Cl)NNC(=O)c1ccc(-n2cncn2)c([N+](=O)[O-])c1	none (no result: aSyn 5UTR inh)
Cc1ccc(NC(=S)c2ccc(N(C)C)cc2)cc1	aSyn 5UTR inh inconclusive (no result: H9c2 TAG inh) | Jurkat NFkB conf inactive
CCOc1ccccc1-n1c(CN2CCN(C(=O)c3ccco3)CC2)nc2ccccc2c1=O	aSyn 5UTR inh 111, Jurkat NFkB inh 95 (no result: H9c2 TAG inh) | Jurkat NFkB conf inactive
Fc1ccc(-c2cn3ccccc3n2)cc1	none
Cc1ccn2cc(-c3cccc([N+](=O)[O-])c3)nc2c1	none (no result: aSyn 5UTR inh) | Jurkat NFkB conf inactive
CCOC(=O)C1=C(C)NC(C)=C(C(=O)OCC)C1C(=O)OCC(=O)NC(C)c1ccccc1 (stereo not drawn)	none (no result: aSyn 5UTR inh)
CC(C)(C)C(=O)Nc1ccc(NC(=O)c2ccco2)nc1	aSyn 5UTR inh 102, Jurkat NFkB inh 78, Gli-Sufu block 80, Shn3 inh set2 90 (no result: H9c2 TAG inh) | Jurkat NFkB conf 88
CCC(=O)Nc1ccc2c(c1)C(=O)c1ccccc1C2=O	none (no result: H9c2 TAG inh) | Jurkat NFkB conf inactive
CCOc1cc(/C=N/Nc2cccc(C(=O)O)c2)ccc1OC(=O)c1ccccc1	aSyn 5UTR inh 98, Jurkat NFkB inh 58 | Jurkat NFkB conf inactive
O=C(NCCCN1CCOCC1)c1cc2nc(-c3ccco3)cc(C(F)(F)F)n2n1	none (no result: H9c2 TAG inh)
COC(CNC(=O)c1ccc(CS(=O)(=O)c2ccccc2)o1)OC	none (no result: H9c2 TAG inh)
Cc1cc(C)c(C)c(OC(=O)c2sc(Cl)nc2C)c1	Jurkat NFkB inh 72 (no result: H9c2 TAG inh) | Jurkat NFkB conf inactive
Cc1nn(CC(=O)NC2(C)CCS(=O)(=O)C2)c(C)c1S(=O)(=O)N(C)C (stereo not drawn)	Jurkat NFkB inh 57 (no result: aSyn 5UTR inh) | Jurkat NFkB conf inactive
O=C(NNC(=O)c1ccccc1Br)c1cccs1	none (no result: H9c2 TAG inh)
CC(C)CCNC(=O)C1CCN(S(=O)(=O)c2ccc3c(c2)CC(C)N3C(=O)C2CC2)CC1 (stereo not drawn)	none (no result: H9c2 TAG inh)
Cc1cccn2cc(-c3cc4ccccc4oc3=O)nc12	none | Jurkat NFkB conf inactive
COc1ccc(-c2nc(=S)c3c(n2Cc2cccnc2)CC(C)(C)OC3)cc1	none
Cc1cc(C)nc(OC(=O)c2ccc(Cl)cc2Cl)n1	none (no result: H9c2 TAG inh, Gli-Sufu block, Shn3 inh set2)
O=C(NC(Nc1nc2ccc([N+](=O)[O-])cc2s1)(C(F)(F)F)C(F)(F)F)c1ccccc1Cl	aSyn 5UTR inh 86, Jurkat NFkB inh 78, Gli-Sufu block 93, Shn3 inh set2 90 | Jurkat NFkB conf 70
O=C(Cc1ccccc1)NCc1ccc(-n2cccc2)cc1	Jurkat NFkB inh 54 (no result: H9c2 TAG inh) | Jurkat NFkB conf inactive
C(#CC1CCCC1)c1ccc2c(c1)COc1c3ccccc3nn1-2	none (no result: H9c2 TAG inh)
COc1ccc(C2/C=C\CN3CCC[C@H]3C(=O)N2Cc2ccc(F)cc2)cc1 (stereo partly drawn)	none (no result: aSyn 5UTR inh, Jurkat NFkB inh)
COc1ccc(N=Nc2ccc(N)nc2N)cc1	none (no result: H9c2 TAG inh)
C=C1C(=O)O[C@@H]2[C@H]1[C@@H](OC(=O)/C(C)=C/C)C/C(C)=C\C(=O)/C=C(\C)[C@@H]2O	Jurkat NFkB inh 88 | Jurkat NFkB conf inactive
O=c1oc2ccccc2cc1-c1cn2cccnc2n1	none
NC(=O)c1ccsc1NC(=O)c1ccc(N2CCCC2=O)cc1	none (no result: aSyn 5UTR inh) | Jurkat NFkB conf inactive
CC(=O)Nc1c(Br)cc2c(c1Br)C(=O)c1ccccc1-2	none (no result: aSyn 5UTR inh, 697 NFkB inh, Jurkat NFkB inh)
CN(C)c1ccc(-c2nnc(-c3cccs3)o2)cc1	aSyn 5UTR inh 82 | Jurkat NFkB conf inactive
O=c1c(Br)c(N2CCCC2)cnn1-c1ccccc1	none (no result: H9c2 TAG inh)
CCNC(=O)C1(C)CCCN(C(=O)c2sc(-c3ccccc3)nc2C)C1 (stereo not drawn)	none (no result: aSyn 5UTR inh, 697 NFkB inh, Jurkat NFkB inh, Gli-Sufu block)
Cc1ccc(NC(=O)c2noc3c2CCCCC3)cc1	none (no result: H9c2 TAG inh) | Jurkat NFkB conf inactive
CCOC(=O)CSc1ncc(OC)c(=O)[nH]1	none
NNC(=O)COc1ccc(-c2n[nH]c(C(F)(F)F)c2-c2ccc(Br)cc2)c(O)c1	none
COc1ccccc1C1=NOC(COc2ccc3c(C)cc(=O)oc3c2)C1 (stereo not drawn)	H9c2 TAG inh 59, Jurkat NFkB inh 67 (no result: Shn3 inh set2) | Jurkat NFkB conf inactive
COc1cccc(OCCn2cc(/C=N/NC(=O)c3ccncc3)c3ccccc32)c1	none (no result: H9c2 TAG inh)
O=C(C1=C(O)C(=O)N(CCCN2CCOCC2)C1c1ccncc1)c1cc2ccccc2o1 (stereo not drawn)	none (no result: H9c2 TAG inh, 697 NFkB inh, Jurkat NFkB inh, Gli-Sufu block, Shn3 inh set2)
Fc1cccc(Cl)c1CSc1ccc2nnc(-c3ccccn3)n2n1	none
C=C1C(=O)O[C@H]2C[C@]3(C)C([C@@H](OC(=O)/C(C)=C/C)[C@H]12)[C@](C)(O)CC[C@H]3O (stereo partly drawn)	none (no result: H9c2 TAG inh)
COc1ccccc1-[n+]1c(C)cc(/C=C2\Sc3ccccc3N2C)cc1C	Jurkat NFkB inh 93, Gli-Sufu block 85 | Jurkat NFkB conf inactive
